SMILES strings stand for the structures. Results filed as inconclusive are left out. A call without a number means that no potency is given here. Active and inactive are the calls of the source. Calls come from the whole dose curve; as a rule, active = well fitted inhibition curve with a large enough effect; inconclusive = small, poorly fitted or top-dose-only effect; inactive = no such curve, though single readings can be large or run the other way.
Potency is the fitted concentration of half-maximal effect.

Sequence of Tumor susceptibility gene 101 protein (Homo sapiens) (Q99816 whole entry, looked up, the tested form may be a part): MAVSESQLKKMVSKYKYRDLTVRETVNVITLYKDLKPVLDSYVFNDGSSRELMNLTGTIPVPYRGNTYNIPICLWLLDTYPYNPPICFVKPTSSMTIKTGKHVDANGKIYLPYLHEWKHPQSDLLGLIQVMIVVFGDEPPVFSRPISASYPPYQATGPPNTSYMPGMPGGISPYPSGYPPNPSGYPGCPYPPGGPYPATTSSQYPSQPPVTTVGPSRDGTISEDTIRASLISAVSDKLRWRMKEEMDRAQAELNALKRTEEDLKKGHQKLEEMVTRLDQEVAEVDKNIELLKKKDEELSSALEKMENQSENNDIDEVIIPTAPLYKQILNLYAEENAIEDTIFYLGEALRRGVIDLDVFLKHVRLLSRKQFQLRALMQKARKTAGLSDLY

The target of this assay is Tumor susceptibility gene 101 protein (Homo sapiens) (UniProt Q99816). The experiment in a line: qHTS Assay for Iinhibitors of HIV-1 Budding by Blocking the Interaction of PTAP/TSG101: Hit Validation (AID 651600). Note: nearly all actives have a fitted effect of over 70% in size. As to conditions: PTAP peptide/TSG101 UEV interaction, biochemical assay; series mostly up to 57.5 µM. The essentials:
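Compounds are added to the Tsg101 binding domain (10 uM final) in pH 7.5 HEPES buffer. FITC-PTAP peptide follows at 50 nM final. After 20 min at r.t., polarized FITC emission is measured.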
(In general: In qHTS, concentration-response curves come from the screen itself.)
For `COC(=O)C[C@H]1c2cc(F)ccc2S(=O)(=O)N1c1ccccc1`, the Potency entry is “inactive”.

Turning to `CC(=O)c1cccc(-n2nnnc2SCC(=O)Nc2cc(C)on2)c1`, the Potency result is “inactive”.

Turning to `CCN(CC)c1ccc(/C=C(\C#N)C(=O)NCc2ccccc2)cc1`, the Potency is 14.6 µM (active).

For the compound `COc1ccc2oc3ccccc3c(=O)c2c1`, the Potency result was “inactive”.

Source of the values: PubChem BioAssay (NCATS).
